# Measured values reported in PubChem BioAssay (NCATS).
# Results filed as inconclusive are left out. Unmarked numbers belong to inactive results. The call rests on the fitted dose curve; in most records, active means well fitted cell-killing curve with a large enough effect; inconclusive means small, poorly fitted or top-dose-only effect, or effect the other way; inactive means flat fitted curve, though single readings scatter.
# Test system: Tov112D
# Test: Primary qHTS to identify gynecologic anti-cancer compounds using libraries of approved drugs and bioactive compounds (AID 1345084); further: nearly all actives have a fitted effect of over 55% in size
# Details: Gynecologic cancer cell panel viability, ATPlite luminescence, 48 h; series mostly up to 57.5 µM; activity change, negative = cytotoxicity: at the top concentration
# In short: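 48 h compound exposure at 37 C, 5% CO2; five-point qHTS. ATPlite luminescence readout of cell ATP.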
# On the % scale 0 is the no-effect control and ±100 the full control effect.
row,Compound,"activity change, negative = cytotoxicity"
1,C/C=C(\C)C(=O)O[C@H]1[C@@H](O[C@]2(COC(=O)CC(C)C)O[C@H](COC(=O)C(C)CC)[C@@H](OC(C)=O)[C@@H]2O)O[C@H](COC(C)=O)[C@@H](O)[C@@H]1O (some centres not stated),-2.79% [at 25.3 µM]
2,C=C(C(=O)O)C1CC2=C(C)CCCC2(C)C[C@@H]1O (some centres not stated),9.36%
3,O=C(NCc1ccc(F)cc1)C(=O)c1c[nH]c2ccccc12,-19.1%
4,C/C(=C\C=C\C(C)C1CCC2(C)C3CCC4C(C)(C)C(=O)CCC45CC35CCC12C)C(=O)O (configuration not stated),0.87% [at 25.3 µM]
5,C/C(=C\CCC(C)CCO)C(=O)OC1(C)CCC2C(C(=O)O)=COC(OC3OC(CO)C(O)C(O)C3O)C21 (configuration not stated),13.4% [at 25.3 µM]
6,CC(=O)O[C@@H]1[C@@H](OC(=O)/C=C/c2ccccc2)[C@@H](OC(C)=O)[C@H](O[C@H]2[C@@H]3C=CO[C@@H](O[C@@H]4O[C@H](CO)[C@@H](O)[C@H](O)[C@H]4O)[C@@H]3[C@@]3(CO)O[C@@H]23)O[C@H]1C,1.54% [at 25.3 µM]
7,CCN(CC)Cc1ccc(C(=O)N(CCc2ccccc2OC)[C@@H]2CCNC2)cc1,-3.62% [at 25.3 µM]
8,O=C1OCc2cc3cccc(O[C@@H]4O[C@H](CO)[C@@H](O)[C@H](O)[C@H]4O)c3c(O)c21,-5.58% [at 38.5 µM]
9,N#Cc1ccc(C(=O)N2CCC3(CC2)N=C(N)c2c(F)ccc(F)c2N3)cn1,-0.507%
10,CCCCc1ccc(C(=O)Nc2cc(-c3ccc(Cl)cc3)nn2-c2ccc(Cl)cc2)cc1,-5.57%
11,O=C(C(c1ccccc1)c1ccccc1)N1CCN(CC(O)COc2cccc3ncccc23)CC1 (configuration not stated),-0.42%
12,CC(C)c1cc2c(c(O)c1O)[C@@]13CCCC(C)(C)[C@@H]1[C@H](OC3=O)C2=O,0.842% [at 38.5 µM]
